Experimental data published in PubChem BioAssay (EPA / NIEHS).
Results filed as inconclusive are left out. The source made the active and inactive calls. Rule for the calls, unless noted: active = hit-call score of the fitted dose curve at least 0.9, where 1 is the maximum; inconclusive = response in the unintended direction; inactive = score below 0.9.

How the values were obtained:
[1] = TOX21_p53_BLA_p2_viability: Viability Assessment in the Tox21 HCT-116 p53 Agonism Beta-lactamase Assay, Phase 2 (AID 2283591);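 note: compound exposure lasted 16 h at 37 °C; actives lower the ATP signal meaning cytotoxicity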
Method in brief: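 Cytotoxicity readout: CellTiter-Glo ATP luminescence, 30 min at room temperature, after the beta-lactamase read. Cells were HCT116 exposed 16 h at 37C to compounds pin-transferred at 217-fold dilution from DMSO stocks.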

[2] = target: Cellular tumor antigen p53 (Homo sapiens) (UniProt P04637); experiment: TOX21_p53_BLA_p2_ratio: Tox21 HCT-116 p53 Agonism Beta-lactamase Assay, Ratio, Phase 2 (AID 2283592)
Method in brief: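 Ratio endpoint: beta-lactamase cleavage of CCF4-AM, blue (460 nm) over green (530 nm). HCT116 reporter line; 16 h treatment, 37C; substrate 2 h RT.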

[3] = TOX21_p53_BLA_p3_viability: Viability Assessment in the Tox21 HCT-116 p53 Agonism Beta-lactamase Assay, Phase 3 (AID 2283593);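 note: cells exposed to compound for 16 h before reading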
Method in brief: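 Cellular ATP was quantified by CellTiter-Glo luminescence, read after 30 min at room temperature. Beforehand, HCT116 cells (4000/well) received compound 5 h post-seeding, 217-fold diluted from DMSO, then incubated 16 h at 37C.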

[4] = target: Cellular tumor antigen p53 (Homo sapiens) (UniProt P04637); experiment: TOX21_p53_BLA_p3_ratio: Tox21 HCT-116 p53 Agonism Beta-lactamase Assay, Ratio, Phase 3 (AID 2283596)
Method in brief: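 Cells were seeded at 4000/well, rested 5 h at 37C, then dosed with DMSO compound solutions (217-fold dilution) for 16 h. CCF4-AM substrate was loaded for 2 h at room temperature, and the 460/530 nm emission ratio was fitted for gain of signal versus DMSO.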

[5] = target: Cellular tumor antigen p53 (Homo sapiens) (UniProt P04637); experiment: TOX21_p53_BLA_p5_ratio: Tox21 HCT-116 p53 Agonism Beta-lactamase Assay, Ratio, Phase 5 (AID 2283599)
Method in brief: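 Beta-lactamase reporter ratio (blue 460 nm over green 530 nm, 405 nm excitation) after 2 h CCF4-AM loading, in HCT-116 cells exposed 16 h at 37 C to compounds pinned at 217-fold dilution. Increases relative to DMSO baseline scored.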

[6] = TOX21_p53_BLA_p5_viability: Viability Assessment in the Tox21 HCT-116 p53 Agonism Beta-lactamase Assay, Phase 5 (AID 2283600)
Method in brief: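 Luciferase-coupled ATP quantitation of cells treated for 16 h (37C, 5% CO2) with test chemicals delivered in DMSO via a 217-fold dilution; 4000 cells/well; reagent incubated 30 min at room temperature before luminescence reading.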

[7] = target: Cellular tumor antigen p53 (Homo sapiens) (UniProt P04637); experiment: TOX21_p53_BLA_p4_ratio: Tox21 HCT-116 p53 Agonism Beta-lactamase Assay, Ratio, Phase 4 (AID 2283601)
Method in brief: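 Signal is the blue/green (460nm/530nm) ratio of cleaved versus uncleaved CCF4-AM substrate, read after 2 h substrate loading. Cells were HCT116 carrying the p53-responsive beta-lactamase reporter, dosed 16 h at 37C, 5% CO2; CellTiter-Glo measured in parallel.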

[8] = CCTE_Harrill_HTTr_Viability_MCF7: CCTE's 6-hour Cell Viability Assessment for the High-Throughput Transcriptomics (HTTr) Platform, in MCF-7 cells cultured in DMEM + 10% fetal bovine serum, Harrill Lab (AID 2284010; active = hit-call score of the fitted dose curve at least 0.9, where 1 is the maximum; inactive = score below 0.9)
Method in brief: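 Propidium iodide exclusion, imaged by high-content analysis, gauged viability after a six-hour exposure across eight concentrations. Cells were MCF-7 grown in DMEM with 10% fetal bovine serum; fits run in both directions against DMSO.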

[9] = CCTE_Harrill_HTTr_Apoptosis_MCF7: CCTE's 6-hour Apoptosis Assessment for the High-Throughput Transcriptomics (HTTr) Platform, in MCF-7 cells cultured in DMEM + 10% fetal bovine serum, Harrill Lab (AID 2284011; active = hit-call score of the fitted dose curve at least 0.9, where 1 is the maximum; inactive = score below 0.9)
Method in brief: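 MCF-7 cells in DMEM + 10% fetal bovine serum were exposed to chemicals for 6 hours over an eight-point dilution series. Caspase-3/7 activation was imaged by high content imaging with CellEvent Caspase 3/7 Green; bidirectional fitting used DMSO as baseline.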

[10] = ACEA_ER_AUC_viability: ACEA Biosciences xCELLigence Real-Time Cell Analysis on Estrogen Receptor Agonism for Viability (AID 2283782);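 note: hit means loss of impedance signal meaning reduced cell growth or viability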
Method in brief: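 Viability endpoint: reduced impedance area under the curve relative to DMSO, recorded by real-time electrode sensing over ~80 h of continuous exposure. Duplicate plates of T47D in hormone-depleted medium; eight concentrations, 1:4 dilutions, 100 uM maximum.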

Sequence of Cellular tumor antigen p53 (Homo sapiens) (P04637 whole entry, looked up): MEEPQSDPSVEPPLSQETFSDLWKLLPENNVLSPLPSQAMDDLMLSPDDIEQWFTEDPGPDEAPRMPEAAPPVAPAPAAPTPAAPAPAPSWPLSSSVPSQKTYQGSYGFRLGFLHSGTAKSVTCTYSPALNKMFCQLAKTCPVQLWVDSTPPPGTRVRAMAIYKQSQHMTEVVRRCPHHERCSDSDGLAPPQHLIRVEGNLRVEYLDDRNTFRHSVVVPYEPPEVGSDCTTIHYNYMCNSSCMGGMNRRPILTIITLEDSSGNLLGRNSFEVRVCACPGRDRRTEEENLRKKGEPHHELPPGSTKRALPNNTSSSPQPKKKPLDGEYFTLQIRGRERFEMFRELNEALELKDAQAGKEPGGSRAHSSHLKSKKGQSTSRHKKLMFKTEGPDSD

For `COc1cc(OC)c(C(=O)CCCN2CCCC2)c(OC)c1`, the outcome [1] was “inactive”, the outcome [2] was “inactive” and the outcome [3] was “inactive”. The outcome [4] was “inactive”, the outcome [5] was “inactive” and the outcome [6] was “inactive”. For the same molecule, the outcome [7] was “inactive”, the outcome [8] was “inactive” and the outcome [9] was “inactive”.

In the case of `CCCCCCCC[N+](CCCCCCCC)(CCCCCCCC)CCCCCCCC`, the AC50 [1] is reported as 18.9 µM (active), the AC50 [2] is reported as 54.8 µM (active) and the AC50 [3] is reported as 29.3 µM (active). For the same molecule, the AC50 [4] was 56.2 µM (active), the AC50 [5] was 64.1 µM (active) and the AC50 [6] was 34 µM (active). The AC50 [7] was 64.5 µM (active).

With `COc1cccc(Br)c1` the outcome [1] was “inactive”, the outcome [2] was “inactive” and the outcome [3] was “inactive”. The outcome [4] was “inactive”, the outcome [5] was “inactive” and the outcome [7] was “inactive”.

For `O=C1c2ccccc2C(=O)c2cc(O)ccc21`, the outcome [1] was “inactive”, the AC50 [2] was 37.8 µM (active) and the outcome [3] was “inactive”. The outcome [4] was “inactive”, the outcome [5] was “inactive” and the AC50 [7] was 42.5 µM (active).

In the case of `CCc1ccc(S(=O)(=O)O)cc1`, the outcome [1] is reported as “inactive”, the outcome [2] is reported as “inactive” and the outcome [3] is reported as “inactive”. The outcome [4] was “inactive”, the outcome [5] was “inactive” and the outcome [6] was “inactive”. The outcome [7] was “inactive”.

In the case of `Cn1cnc2c(F)c(Nc3ccc(Br)cc3Cl)c(C(=O)NOCCO)cc21`, the outcome [1] is reported as “inactive”, the outcome [2] is reported as “inactive” and the outcome [3] is reported as “inactive”. The outcome [4] was “inactive”, the outcome [5] was “inactive” and the outcome [6] was “inactive”. For the same molecule, the outcome [7] was “inactive”.

For `FC(F)(F)C(Cl)Br` (stereo not given), the outcome [1] was “inactive”, the outcome [2] was “inactive” and the outcome [3] was “inactive”. The outcome [4] was “inactive”, the outcome [5] was “inactive” and the outcome [7] was “inactive”.

With `COC1=C(C(=O)O)N2C(=O)[C@@H](NC(=O)[C@H](N)C3=CCC=CC3)[C@H]2SC1` the outcome [1] was “inactive”, the outcome [2] was “inactive” and the outcome [3] was “inactive”. For the same molecule, the outcome [4] was “inactive”, the outcome [5] was “inactive” and the outcome [7] was “inactive”.

With `Cc1cc(O)c2ccccc2c1O` the outcome [1] was “inactive”, the outcome [2] was “inactive” and the outcome [3] was “inactive”. For the same molecule, the outcome [4] was “inactive”, the outcome [5] was “inactive” and the outcome [7] was “inactive”.

In the case of `CC(=O)OC1CCC(C(C)(C)C)CC1` (stereo not given), the outcome [1] is reported as “inactive”, the outcome [2] is reported as “inactive” and the outcome [3] is reported as “inactive”. For the same molecule, the outcome [4] was “inactive”, the outcome [5] was “inactive” and the outcome [7] was “inactive”.

With `O=[N+]([O-])c1cc(C2CCCCC2)c(O)c([N+](=O)[O-])c1` the outcome [1] was “inactive”, the AC50 [2] was 1.77 µM (active) and the outcome [3] was “inactive”. For the same molecule, the AC50 [4] was 0.902 µM (active), the outcome [5] was “inactive” and the outcome [6] was “inactive”. The outcome [7] was “inactive”.

In the case of `CCCCCCCC/C=C/CCCOC(C)=O`, the outcome [1] is reported as “inactive”, the outcome [2] is reported as “inactive” and the outcome [3] is reported as “inactive”. For the same molecule, the outcome [4] was “inactive”, the outcome [5] was “inactive” and the outcome [6] was “inactive”. The outcome [7] was “inactive” and the outcome [10] was “inactive”.

For `CC(C)C[C@H](NC(=O)[C@@H](COC(C)(C)C)NC(=O)[C@H](Cc1ccc(O)cc1)NC(=O)[C@H](CO)NC(=O)[C@H](Cc1c[nH]c2ccccc12)NC(=O)[C@H](Cc1cnc[nH]1)NC(=O)[C@@H]1CCC(=O)N1)C(=O)N[C@@H](CCCN=C(N)N)C(=O)N1CCC[C@H]1C(=O)NNC(N)=O`, the outcome [1] was “inactive”, the outcome [2] was “inactive” and the outcome [3] was “inactive”. The outcome [4] was “inactive”, the outcome [5] was “inactive” and the outcome [6] was “inactive”. The outcome [7] was “inactive”.

With `C=CC(=O)OCCOc1ccccc1` the outcome [1] was “inactive”, the outcome [2] was “inactive” and the outcome [3] was “inactive”. For the same molecule, the outcome [4] was “inactive”, the outcome [5] was “inactive” and the outcome [6] was “inactive”. The outcome [7] was “inactive”.
